The whole screen tested about 96,000 compounds, of which about 200 (0.21%) were called active. Many of the other results were omitted from the sample, so actives are more common in it than they were. Unmarked numbers belong to inactive results.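 Rule for the calls: active = inhibition at 2 µM at or above a set limit, the screen mean plus 3 SD (cut at about 24% in these data); inactive = the rest.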
biological target: Tyrosine-protein phosphatase non-receptor type 22 (Homo sapiens) (UniProt Q9Y2R2); experiment: PTPN22 phosphatase inhibitors, primary screen, biochemical, DiFMUP fluorescence, 2 µM (AID 640); conditions: recombinant LYP catalytic domain, at 2 µM, hits give high values;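 note: 0% = DMSO with enzyme and 100% = enzyme fully blocked by orthovanadate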
Sequence (Q9Y2R2 whole entry, looked up, the tested form may be a part): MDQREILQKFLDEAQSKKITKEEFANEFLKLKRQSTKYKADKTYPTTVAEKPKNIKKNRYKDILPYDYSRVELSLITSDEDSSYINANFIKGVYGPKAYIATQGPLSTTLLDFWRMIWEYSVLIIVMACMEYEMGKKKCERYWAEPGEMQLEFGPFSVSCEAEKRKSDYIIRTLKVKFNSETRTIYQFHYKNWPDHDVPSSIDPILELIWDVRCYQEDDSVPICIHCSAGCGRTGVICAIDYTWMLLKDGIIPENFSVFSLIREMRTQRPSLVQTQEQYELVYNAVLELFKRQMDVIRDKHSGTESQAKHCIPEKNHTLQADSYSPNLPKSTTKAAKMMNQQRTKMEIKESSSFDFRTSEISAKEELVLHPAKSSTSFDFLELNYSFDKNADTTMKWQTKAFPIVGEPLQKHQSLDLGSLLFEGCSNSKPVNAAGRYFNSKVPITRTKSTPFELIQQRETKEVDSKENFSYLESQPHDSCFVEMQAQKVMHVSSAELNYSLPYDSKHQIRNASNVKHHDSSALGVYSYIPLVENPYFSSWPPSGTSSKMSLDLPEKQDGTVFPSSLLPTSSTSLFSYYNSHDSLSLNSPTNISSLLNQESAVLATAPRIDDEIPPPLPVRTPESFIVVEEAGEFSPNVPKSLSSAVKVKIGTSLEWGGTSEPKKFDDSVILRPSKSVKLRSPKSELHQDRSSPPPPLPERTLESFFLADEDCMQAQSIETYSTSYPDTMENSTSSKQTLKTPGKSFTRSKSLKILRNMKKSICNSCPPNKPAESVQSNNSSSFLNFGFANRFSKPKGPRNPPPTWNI

| SMILES | inhibition |
| --- | --- |
| Cc1cc(S(=O)(=O)NC2CCCCC2)ccc1OCC(=O)NCc1cccnc1 | -9.7% |
| COc1ccc2nc(SCC(=O)Nc3c(C)cc(C)cc3C)[nH]c2c1 | -3.6% |
| O=C(CCl)NNc1cccc(Cl)n1 | 2.9% |
| O=C(NCCCCc1ccccc1)C1CC(c2ccc([N+](=O)[O-])cc2)=NO1 (centres undefined) | -3.2% |
| Cc1nc(NC(=O)CN(C)S(=O)(=O)c2ccc(Cl)cc2)sc1C | 6.8% |
| O=C(CSc1nnc(-c2cccs2)n1Cc1ccccc1)N1CCc2ccccc2C1 | -1.7% |
| CCCn1nnc(NC(=O)COc2ccc(CC)cc2)n1 | 14.5% |
| CCCCN(CC)CCCNC(=O)CS(=O)(=O)Cc1nc(-c2cccc(OC)c2)oc1C | 4.8% |
| Cc1cc(/C=C2/SC(=O)N(CC(=O)OC(C)C)C2=O)c(C)n1C | 9.2% |
| O=C(c1ccc(F)cc1)c1c[nH]c(C(=O)NCc2cccnc2)c1 | -21.4% |
| Cc1ccc(OCC(=O)N/N=C/c2ccncc2)cc1 | 10.7% |
| CCSc1nnc(NC(=O)c2ccc(C)cc2)s1 | -2.4% |
| Cc1nnc(NC(=O)Nc2ccc(Cl)c(Cl)c2)s1 | 24.4% (active) |
| CC(C)(C)NS(=O)(=O)c1ccc(NC(=O)NC2CCCCC2)cc1 | 13% |
| CC(C)C(NC(=O)c1ccc(Cl)cc1)C(=O)O (centres undefined) | 0.8% |
| O=C(Nc1ccon1)c1sc2ccccc2c1Cl | -12.9% |
| O=C(CSc1nc2ccccc2o1)N1c2ccccc2Sc2ccc(Cl)cc21 | 4.8% |
| Cc1cc(C)c(NC(=O)CN2CCOCCOCCOCCOCC2)c(C)c1 | 3.4% |
| CCn1nccc1C(=O)Nc1ccc(Cl)c(Cl)c1 | -0.3% |
| CCOC(=O)c1ccc(COC(=O)CCc2nc(-c3ccccc3)c(-c3ccccc3)o2)cc1 | 10.3% |
| O=S(=O)(NN=C1CCCCCCC1)c1ccc(Br)cc1 | 6.1% |
| O=Cc1c(N2CCN(c3cccc(Cl)c3)CC2)nc2ccccn2c1=O | -12.5% |
| O=C(CC(O)(C(F)(F)F)C(F)(F)F)Nc1ccc(Cl)c(Cl)c1 | -2.3% |
| CCc1ccc2c(c1)C1(NN=C(c3ccccc3)S1)C(=O)N2 (centres undefined) | 15.3% |
| O=C(c1ccc(CN2CCOCC2)cc1)N1CCN(c2ccccc2F)CC1 | -7.2% |
| O=C1CSC(c2ccc(Cl)cc2)N1 (centres undefined) | -5.4% |
| Brc1ccc(-c2nnc(-c3ccccc3)o2)o1 | -8.3% |

| SMILES | inhibition |
| --- | --- |
| CC(C)(C)c1cc(=O)n2c(nc3ccccc32)[nH]1 | 16.2% |
| O=C(Oc1ccccc1)Oc1ccc2c(c1)oc(=O)c1ccccc12 | -1.7% |
| Cc1sc2nc(SCC(N)=O)n(C)c(=O)c2c1C | -1% |
| O=C(ON=C1CCN(S(=O)(=O)c2ccccc2)CC1)c1ccc(Cl)cc1 | -19.3% |
| c1ccc(CSc2ncnc3c2sc2nc(N4CCOCC4)c4c(c23)CCCC4)cc1 | 10.1% |
| CSc1ccc(/C=N\NC(=O)COc2ccc(Cl)cc2Br)cc1 | 26.5% (active) |
| COc1cc(S(=O)(=O)N(Cc2cccs2)C2CC2)ccc1-n1cnnn1 | -4.5% |
| CCOC(=O)c1nc(C)n(-c2ccc(Cl)cc2Cl)n1 | -1.3% |
| CCOC(=O)CN(Cc1ccc(OC)c(OC)c1)S(=O)(=O)c1ccc(OC)cc1 | 4.6% |
| COc1ccc(OCC(=O)NN2Cc3ccccc3C2=N)cc1 | 8.2% |
| CC(C)(C)C(=O)Nc1ccc(C(=O)N/N=C/c2ccccc2OC(=O)c2ccc(Cl)cc2Cl)cc1 | 13% |
| CCNc1nc(NC(C)C)nc(OCCOC(=O)c2ccccc2)n1 | -0.4% |
| Cc1nc2ccccc2n1C(=O)N1CCOCC1 | 1.2% |
| CCOC(=O)C1=C(C)NC(SC)=NC1c1ccccc1 (centres undefined) | -0.6% |
| CCCCCCc1cc2cc(-c3nnc(-c4ccccc4)o3)c(=O)oc2cc1O | 16% |
| c1ccc(-c2ccnc3nc(-n4cccc4)nn23)cc1 | 9.9% |
| O=C(Nc1ccccc1)O/N=C1\CCCCC1c1ccc([N+](=O)[O-])cc1[N+](=O)[O-] (centres undefined) | -11% |
| CC(C)n1c(-c2cccs2)nc2ccccc21 | -3.5% |
| O=C(Nc1cccc(NC(=O)c2ccco2)c1)c1cnccn1 | -8.1% |
| Cc1cccc(NC(=O)N(Cc2cc3cc(C)cc(C)c3[nH]c2=O)CC2COCCO2)c1 (centres undefined) | 2.6% |
| Cc1ccc(OCC(=O)N/N=C\c2ccco2)c(C)c1 | -4.2% |
| Cc1ccc(-c2nc3ccccc3[nH]2)cc1N | 0.9% |
| O=C(CCCN1C(=O)c2ccccc2C1=O)Oc1ccc(Cl)cc1 | 4.1% |
| COC(=O)CNS(=O)(=O)c1ccc(OC)cc1 | -2.1% |
| Cc1ccc(-c2cc(C(=O)NCC3CCCO3)c3ccccc3n2)o1 (centres undefined) | 2.7% |
| COc1ccc(Oc2c(Cl)cnn(-c3ccccc3)c2=O)cc1 | -10.1% |
| O=C(CN(c1ccccc1)S(=O)(=O)c1ccc(Cl)cc1)Nc1ccccc1C(=O)N1CCCC1 | 3% |

— PubChem BioAssay AID640 (Columbia University Molecular Screening Center, 2007)
